# Test results as given in PubChem BioAssay (NCATS).
# Records with an inconclusive call do not appear. Active and inactive are the calls of the source. Calls follow the shape of the dose curve; as a rule, active = well fitted inhibition curve with a large enough effect; inconclusive = small, poorly fitted or top-dose-only effect; inactive = flat fitted curve, though single readings scatter.
# Test: P-glycoprotein substrates identified in KB-8-5-11 adenocarcinoma cell line, qHTS therapeutic library screen (AID 1346987); also: nearly all actives have a fitted effect of over 65% in size
# Conditions: KB-8-5-11 (P-gp overexpressing) viability, CellTiter-Glo, 72 h; series mostly up to 44.5 µM; activity change, negative = cytotoxicity: at the top concentration
# Summary of the method: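 In this qHTS, P-gp-rich KB-8-5-11 cells received library compounds across a concentration range. Viability was quantified by luminescence after 72 h at 37 degree C.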
# % is scaled to controls: 0 for no effect and ±100 for the full control effect; potency is read from the fitted curve at half-maximal effect.
SMILES,Potency,"activity change, negative = cytotoxicity",outcome
OC[C@H]1O[C@@H](n2cnc3c2NC=NC[C@H]3O)C[C@@H]1O,inactive,–,–
O=C(O)C[C@H]1CCC(=O)[C@@H]1C/C=C\CCOC1OC(CO)C(O)C(O)C1O (some centres undefined),–,7.73% (inactive),–
N#Cc1ccnc(N2C(=O)CC[C@H]2C(=O)N(c2cncc(F)c2)[C@H](C(=O)NC2CC(F)(F)C2)c2ccccc2Cl)c1,–,-20.7% (inactive),–
CC(=O)N[C@@H](CC(=O)N[C@@H](CCC(=O)O)C(=O)O)C(=O)O,–,-4.31% (inactive),–
Cc1cc(Nc2ncc(Cl)c(Nc3ccccc3S(=O)(=O)C(C)C)n2)c(OC(C)C)cc1C1CCNCC1,6.51 µM (active),–,–
CC(C)C(=O)O[C@@H]1[C@@H](O)[C@@H](O[C@H]2O[C@H](CO)[C@@H](O)[C@H](O)[C@H]2O)O[C@H](CO)[C@H]1O,–,5.88% [at 17.3 µM] (inactive),–
CC1CCC2(C)C(CC(O)C(O)C23CO3)C1(C)CCC1=CC(=O)OC1O (centres undefined),–,-5.79% (inactive),–
C=C1CC2C3(C)C(O)CC(=O)C(C)(C)C3C(OC(C)=O)C(OC(C)=O)C2(C)C2C(=O)OC(C)(C(=O)OC)C(=O)C12C (centres undefined),–,–,inactive [at 17.3 µM]
CCCC(=O)O[C@]1(C(=O)COC(C)=O)CC[C@H]2[C@@H]3C[C@H](F)C4=CC(=O)C=C[C@]4(C)[C@@]3(F)[C@@H](O)C[C@@]21C,–,-4.62% (inactive),–
COC1=CC(=O)C[C@@H](C)[C@]12Oc1cc(OC)cc(OC)c1C2=O,–,–,inactive
CC1(O)CCC2C(C(=O)O)=COC(OC3OC(CO)C(O)C(O)C3OC(=O)/C=C/c3ccc(O)cc3)C21 (centres undefined),–,2.76% [at 17.3 µM] (inactive),–
Cc1c(CN(C)C(=O)/C=C/c2cnc3c(c2)CCC(=O)N3)oc2ccccc12,–,-15.7% (inactive),–
CC1OC(OC2C(O)C(C(=O)O)OC(OC3CCC4(C)C(CCC5(C)C4C=CC4=C6CC(C)(C)CC(O)C6(C)CCC45C)C3(C)C)C2OC2OCC(O)C(O)C2O)C(O)C(O)C1O (centres undefined),–,–,inactive [at 9.29 µM]
COC1=CC(=O)O[C@@H](CCc2ccccc2)[C@@H]1O,–,4.29% (inactive),–
C=CC1C(O[C@@H]2O[C@H](CO)[C@@H](O)[C@H](O)[C@H]2O)OC=C(C(=O)OC)C1Cc1nccc2c1[nH]c1ccccc12 (some centres undefined),–,–,inactive [at 17.3 µM]
CC[C@@H](c1ccc(F)c(F)c1)n1c(C(=O)OC)c(-c2ccno2)[nH]c1=S,–,-13.6% (inactive),–
CON(C)C(=O)N1N=C(c2cc(F)ccc2F)S[C@@]1(CCCN)c1ccccc1,0.164 µM (active),–,–

SMILES,Potency,"activity change, negative = cytotoxicity",outcome
C=C1CCC(OC(C)=O)C2(C)CC3(O)OC(=O)C(C)=C3CC12 (centres undefined),–,–,inactive
COc1cc2c(cc1O)C1(Cc3ccc4c(c3C1=O)OCO4)N(C)CC2 (centres undefined),–,–,inactive
COC(=O)[C@@H]1C2CC3c4[nH]c5ccccc5c4CCN3CC2CC[C@@H]1O (some centres undefined),–,0.704% (inactive),–
CCOC(=O)c1ccc(N(C)c2csc(-c3ccccc3)n2)cc1,–,–,inactive
C=C(C(=O)O)C1CCC(C)C2CCC(=O)OC2(C)C1 (centres undefined),–,0.192% (inactive),–
CO[C@H](C(=O)[C@@H](O)[C@@H](C)O)C1Cc2cc3cc(O[C@H]4C[C@@H](O[C@H]5C[C@@H](O)[C@H](O)[C@@H](C)O5)[C@@H](O)[C@@H](C)O4)c(C)c(O)c3c(O)c2C(=O)[C@H]1O[C@H]1C[C@@H](O[C@H]2C[C@@H](O[C@H]3C[C@](C)(O)[C@H](O)[C@@H](C)O3)[C@H](O)[C@@H](C)O2)[C@H](O)[C@@H](C)O1 (some centres undefined),–,14% (inactive),–
c1ccc(C(OC2CCN(CCCc3nn[nH]n3)CC2)c2ccccc2)cc1,–,–,inactive
CO[C@@H](Cc1ccc(OCCc2nc(-c3ccccc3)oc2C)c2ccsc12)C(=O)O,–,–,inactive
CCCCCCCCCCCCCCCCCCOP(=O)([O-])OC1CC[N+](C)(C)CC1,–,3.18% [at 17.3 µM] (inactive),–
CCCOc1ccn2c(C(C)=O)cc(-c3ccccc3S(C)(=O)=O)c2c1,–,-7.43% (inactive),–
CNC(=O)Nc1ccc(OC)c(NC(=O)NC(=O)c2cc(F)c(F)cc2Cl)c1,–,–,inactive
CCCCCCCC/C=C\CCCCCCCC(=O)O,–,-2.14% (inactive),–
O=C(/C=C/c1ccc(O)cc1)OC[C@]12O[C@H]1[C@@H](O)[C@@H]1C=CO[C@@H](O[C@@H]3O[C@H](CO)[C@@H](O)[C@H](O)[C@H]3O)[C@@H]12,–,–,inactive [at 17.3 µM]
CCOC(=O)[C@H](CCc1ccccc1)N[C@@H](C)C(=O)N1C2CCCCC2C[C@H]1C(=O)O (some centres undefined),–,–,inactive
O=C(CCCCc1ccc2ccccc2c1)C(F)(F)F,–,1.14% [at 93.4 µM] (inactive),–
COc1cc(C)c(C(=O)O[C@H]2[C@@H](O)[C@H](n3ccc(=O)[nH]c3=O)O[C@@H]2CO)c(OC)c1,–,7.34% [at 17.3 µM] (inactive),–
CC(=O)O[C@H]1[C@H](Oc2ccccc2COC(=O)C2(O)C=CCCC2=O)O[C@H](CO)[C@@H](O)[C@@H]1O (some centres undefined),–,-1.5% [at 17.3 µM] (inactive),–
